Data taken from PubChem BioAssay AID797 (University of Pittsburgh Molecular Library Screening Center, 2007).
In all, about 200,000 compounds went through this assay and about 110 (0.055%) were called active. Many of the other results were omitted from the sample, so actives are more common in it than they were. Values without a mark were called inactive. Cut-off read from the data, not from the text of the source: active = inhibition above about 50%; inactive = the rest.

Target: Serine/threonine-protein kinase D1 (Homo sapiens) (UniProt Q15139)
Assay: inhibitors of human PKD1 kinase, biochemical, fluorescence polarization (AID 797)
Conditions: PKD1 kinase fluorescence polarization assay; stronger effect = higher value; concentration not given here

Serine/threonine-protein kinase D1 (Homo sapiens), sequence (Q15139 whole entry, looked up): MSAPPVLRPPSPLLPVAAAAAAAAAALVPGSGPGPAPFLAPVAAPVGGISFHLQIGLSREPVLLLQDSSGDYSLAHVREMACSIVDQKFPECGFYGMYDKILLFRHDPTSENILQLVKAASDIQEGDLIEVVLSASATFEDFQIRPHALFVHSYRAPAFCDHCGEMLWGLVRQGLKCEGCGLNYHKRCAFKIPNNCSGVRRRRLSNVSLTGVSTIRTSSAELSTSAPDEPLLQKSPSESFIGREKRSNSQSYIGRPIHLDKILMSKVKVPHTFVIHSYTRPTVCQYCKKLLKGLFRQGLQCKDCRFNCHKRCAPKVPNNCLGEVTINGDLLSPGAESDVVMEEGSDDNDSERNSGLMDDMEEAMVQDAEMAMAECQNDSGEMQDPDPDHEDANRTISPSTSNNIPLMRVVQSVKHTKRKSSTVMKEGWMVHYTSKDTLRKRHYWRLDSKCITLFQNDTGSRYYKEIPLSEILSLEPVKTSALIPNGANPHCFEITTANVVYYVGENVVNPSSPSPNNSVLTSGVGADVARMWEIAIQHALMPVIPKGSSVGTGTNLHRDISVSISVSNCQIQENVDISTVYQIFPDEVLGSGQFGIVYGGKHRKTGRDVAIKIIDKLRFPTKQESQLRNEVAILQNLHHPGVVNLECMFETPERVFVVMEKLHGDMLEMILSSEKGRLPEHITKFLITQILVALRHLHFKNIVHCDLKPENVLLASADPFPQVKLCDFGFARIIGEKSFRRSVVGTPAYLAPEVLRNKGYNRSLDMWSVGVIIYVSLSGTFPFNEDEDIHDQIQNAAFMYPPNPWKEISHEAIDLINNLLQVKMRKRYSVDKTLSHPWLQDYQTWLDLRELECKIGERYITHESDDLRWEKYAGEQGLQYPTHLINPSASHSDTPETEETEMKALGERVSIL

First: COc1ccc(OCC(=O)NN2Cc3ccccc3C2=N)cc1
Second: O=C(COc1ccc(-c2ccccc2)cc1)NN=C1CCCC1
The inhibition of the first is higher: 8.39% for the first, -5.5% for the second.

First: COc1cccc(NC(=O)C(Sc2nnnn2C)c2ccccc2)c1 (stereo not given)
Second: COC(=O)c1ccccc1SC1CC(=O)N(c2cccc(C)c2)C1=O (stereo not given)
The inhibition of the first is higher: 9.09% for the first, -3.82% for the second.

Going from `Cc1cccc(/C(N)=N/OC(=O)c2ccccc2Cl)c1` to `Cc1cccc(NS(=O)(=O)c2ccc(C)c(C(N)=O)c2)c1`, the inhibition falls from -1.38% to -2.59%.

First: O=C(NC1CCCCC1)C1CC(=O)N(CCc2ccccc2)C1 (stereo not given)
Second: S=C(NN=C1CCN(Cc2ccccc2)CC1)NC1CCCCC1
The inhibition of the first is lower: -8.12% for the first, 1.24% for the second.

Going from `Cc1cc(/C=C(/C#N)C(=O)Nc2ccc(Cl)cc2)c(C)n1-c1cccnc1` to `O=C(Nc1nnc(Cc2ccc(Cl)cc2)s1)c1cccnc1`, the inhibition falls from 1.34% to -1.74%.

Going from `CCN1CN(Cc2ccccc2)CNC1=S` to `Cc1c(Br)c([N+](=O)[O-])nn1CC(=O)N1CCN(Cc2ccccc2)CC1`, the inhibition rises from -12% to 6.58%.

First: CCNC(=O)CC1C(=O)N(c2ccc(F)cc2)C(=O)N1Cc1cccs1 (stereo not given)
Second: O=C1CCCC2=C1C(c1cccs1)CC(=O)N2c1ccc(F)cc1 (stereo not given)
The inhibition of the first is higher: 4.62% for the first, -3.47% for the second.

Going from `CCOc1ccc(N2C(=O)Nc3ccccc3C2(O)C(=O)NCc2ccco2)cc1` (stereo not given) to `Cc1ccc2c(c1)N(CC(=O)N(Cc1ccccn1)Cc1ccco1)C(=O)C(C(C)C)O2` (stereo not given), the inhibition falls from -4.75% to -5.96%.

First: CN(C)/C=C(\C#N)C(=O)c1cccnc1Oc1cccc(F)c1
Second: O=Cc1ccc(Oc2cccc(C(F)(F)F)c2)nc1
The inhibition of the first is lower: 5.99% for the first, 7.02% for the second.

Compared with `CCCCn1nc(C(=O)OCC(=O)Nc2sccc2C(N)=O)c2ccccc2c1=O`, `C/C(N)=C(/C#N)C(=O)COC(=O)c1cc(-c2cccc(Br)c2)nc2ccccc12` is lower in inhibition: 4.31% for the first, -0.94% for the second.

Going from `Cc1ccc(NC(=S)N(CCCN2CCC(C)CC2)Cc2ccco2)cc1` to `Cc1ccc(NC(=O)C(=O)NCC2CCN(C(=O)c3cccc([N+](=O)[O-])c3)CC2)cc1`, the inhibition rises from 2.06% to 4.77%.

Compared with `Cc1ccc2cc(CCNC(=O)c3c(-c4ccccc4Cl)noc3C)c(=O)[nH]c2c1`, `COc1cc(OC)c(C2=NOC(C(=O)Nc3c(C)n(C)n(-c4ccccc4)c3=O)C2)cc1Cl` (stereo not given) is higher in inhibition: 0.32% for the first, 5.19% for the second.

First: CC(C)CC(CO)N1CCN(C(=O)c2ccc(Cl)cc2Cl)CCC1=O (stereo not given)
Second: CCN(CC)CC1(O)CCN(C(=O)c2ccc(Cl)c(Cl)c2)CC1
The inhibition of the first is lower: -14% for the first, 6.8% for the second.

First: CN(CC(=O)Nc1ccccc1F)CC(=O)Nc1ccccc1Br
Second: Cn1c(CCC(=O)Nc2ccccc2F)nnc1SCC(=O)Nc1ccccc1Cl
The inhibition of the first is lower: -7.89% for the first, -1.31% for the second.

Compared with `COc1ccc(N=C2SC(C(=O)Nc3ccc(F)cc3)CC(=O)N2C)cc1` (stereo not given), `Cc1ccc(C(=O)CNc2ccc(F)cc2)cc1` is lower in inhibition: -4.67% for the first, -19.1% for the second.

Compared with `CCOc1ccc(-c2c(C)n([O-])c3c([n+]2=O)CCCC3)cc1`, `CCc1ccc(-c2cc(C(=O)NN3CCN(C)CC3)c3ccccc3n2)cc1` is higher in inhibition: -3.86% for the first, 6.48% for the second.

Compared with `Cn1cc(/C=C/c2nc3ccccc3c(=O)n2-c2cccc([N+](=O)[O-])c2)c2ccccc21`, `S=c1[nH]cc(-c2ccc(Cl)cc2)n1-c1ccccc1` is lower in inhibition: -2.78% for the first, -3.56% for the second.

First: CC(=O)c1ccc(Oc2cc(C)nc(-n3nc(C)cc3C)n2)cc1
Second: COc1ccccc1/C=N\Nc1cc(C)nc(-n2nc(C)cc2C)n1
The inhibition of the first is lower: -3.62% for the first, 2.16% for the second.

First: CCCCCC(=O)NC(=S)NNC(=O)c1ccc([N+](=O)[O-])cc1
Second: CCN(CC)CCNC(=O)CCCCCn1c(=O)[nH]c2cc(C(=O)OC)ccc2c1=O
The inhibition of the first is higher: -0.76% for the first, -5.2% for the second.

Going from `O=C(CN1C(=O)NC2(CCCCCC2)C1=O)NC1CC1` to `COc1ccc(S(=O)(=O)N2CCN(C(=O)NC3CCCCC3)CC2)cc1`, the inhibition rises from -5.29% to -1.15%.

Going from `CC1(C)CC(=O)C(N=Nc2ccc(S(=O)(=O)N3CCCCCC3)cc2)=C(O)C1` to `Cc1ccc(/C=C/C(=O)Nc2cc(S(=O)(=O)N3CCCCCC3)ccc2OCC(F)(F)F)o1`, the inhibition falls from 4.42% to -9.11%.

Going from `O=C(O)Cc1ccc(NCc2ccccc2Cl)cc1` to `O=C(Cc1c[nH]c2ccccc12)N/N=C/c1cccc(F)c1`, the inhibition rises from 0.93% to 12.4%.

First: Cc1ccc(C(=O)Cc2nnc(C)s2)cc1
Second: Cc1nc(-c2ccc(Cl)cc2)sc1C(=O)CBr
The inhibition of the first is lower: 1.06% for the first, 2.56% for the second.

First: CC(=O)Nc1ccc(NC(=S)NC(=O)/C=C/c2ccccc2)cc1
Second: CC(NC(=O)C(=O)N/N=C/c1ccc(Cl)cc1)c1ccccc1 (stereo not given)
The inhibition of the first is lower: -7.92% for the first, -2.86% for the second.

Going from `CCOc1cc2[nH]c(=S)n(Cc3ccc(C(=O)NCCOC)cc3)c(=O)c2cc1OCC` to `COc1ccc(NC(=O)CCNS(=O)(=O)c2ccc3c(c2)c(=O)n(C)c(=O)n3C)cc1OC`, the inhibition rises from -4.22% to -3.26%.

Compared with `COC(=O)C1(O)CC(C(C)C)=NN1C(=O)c1ccc(Cl)cc1` (stereo not given), `CC(C)c1ccc(-c2noc(C3CCCN(S(C)(=O)=O)C3)n2)cc1` (stereo not given) is higher in inhibition: -10.1% for the first, 0.73% for the second.

First: COc1ccc(CCNC(=O)COC(=O)C2CCCCC2)cc1
Second: O=C(CSc1ncnc2c1nnn2Cc1ccc(F)cc1)NC1CCCC1
The inhibition of the first is higher: 1.52% for the first, -10.6% for the second.

Compared with `CN(CCc1cnn(C)c1)Cc1cn(C)nc1-c1ccccc1F`, `O=C(/C=C/c1ccc2c(c1)OCO2)NCc1cn2cc(Cl)ccc2n1` is lower in inhibition: 0.1% for the first, -5.4% for the second.

Going from `CC1=NN(C(=O)CCCc2ccccc2)C(O)(C(F)(F)F)C1` (stereo not given) to `O=C(CCCc1ccccc1)NCc1ccccc1`, the inhibition falls from -2.79% to -6.66%.

Compared with `O=C(CC1SC(=Nc2ccccc2F)N(CCN2CCOCC2)C1=O)Nc1ccc(F)cc1F` (stereo not given), `Cn1c(=O)c2cc(S(=O)(=O)NCCC(=O)Nc3ccc(F)cc3F)ccc2n(C)c1=O` is lower in inhibition: 1.23% for the first, -2.88% for the second.

First: O=C(Nc1cccnc1)c1ccc(Cl)cc1[N+](=O)[O-]
Second: O=[N+]([O-])c1ccccc1SNc1ccccn1
The inhibition of the first is higher: -1.12% for the first, -1.62% for the second.

First: COc1ccc(NC(=S)NCc2cccs2)c(OC)c1
Second: COc1cccc(CNC(=O)CCN2C(=S)NC(C)(C)CC2C)c1 (stereo not given)
The inhibition of the first is lower: 7.19% for the first, 16.6% for the second.

Compared with `CC(C)NC(=S)N1CCN(C(c2ccccc2)c2ccccc2)CC1`, `O=C(NC(=S)N1CCN(Cc2ccccc2)CC1)c1ccccc1` is lower in inhibition: 3.7% for the first, -10.3% for the second.

First: Cc1cc(C(=O)CC#N)c(C)n1-c1c(C)n(C)n(-c2ccccc2)c1=O
Second: COC(=O)C1=C(C)N(c2ccc(C)cc2)/C(=C/c2ccc(O)cc2)C1=O
The inhibition of the first is lower: -2.44% for the first, 1.38% for the second.

Compared with `CCS(=O)(=O)c1ccc2c(c1)N(S(=O)(=O)c1ccccc1)CC(C(=O)O)O2` (stereo not given), `O=C(Nc1cc(S(=O)(=O)N2CCOCC2)ccc1Cl)c1cc(=O)c2ccccc2o1` is lower in inhibition: 2.03% for the first, -4.37% for the second.

First: CC1(C)CC(=O)C2=C(C1)N=C1SCCC(=O)N1C2c1ccc(C(F)(F)F)cc1 (stereo not given)
Second: NC(=O)c1ncc(C(F)(F)F)cc1Oc1ccc(F)cc1
The inhibition of the first is higher: -8.04% for the first, -8.91% for the second.

Going from `CN1CCN(C(c2cc3cc4c(cc3[nH]c2=O)OCCO4)c2nnnn2C2CCCC2)CC1` (stereo not given) to `CC(C)N1CCC(=NNc2ccc([N+](=O)[O-])cc2S(=O)(=O)N2CCOCC2)CC1`, the inhibition falls from -0.35% to -0.4%.

Compared with `S=C(NC1CCCCC1)NN1CCOCC1`, `OCCCC1CCCCN1Cc1nc(Cc2ccccc2Cl)no1` (stereo not given) is higher in inhibition: -5.63% for the first, 0.81% for the second.

Going from `COCCSc1nnc(NC(=O)c2cc(OC)c(OC)cc2[N+](=O)[O-])s1` to `CCc1c(C)nc2c(OC)cccc2c1Cl`, the inhibition rises from -3.97% to -2.35%.

Going from `Cc1cn(C)c(=O)n(C)c1=O` to `Cn1nccc1CNC(=O)c1ccnn1C`, the inhibition falls from 1.43% to -0.52%.

Going from `N#Cc1ccc(-c2nc3cc(C#N)c(C#N)cc3nc2-c2ccccc2)cc1C#N` to `N#Cc1cccc(Nc2c3c(nc4ccccc24)CCCC3)c1`, the inhibition falls from 9.6% to 1.12%.

Going from `C=CCC(C(=O)c1ccccc1)[N+](C)(C)CC=C` (stereo not given) to `Cc1cccc(C(=O)OC(C)CN2CCN(C)CC2)c1` (stereo not given), the inhibition rises from -3.34% to 1.4%.

Going from `Cc1cc(C)cc(C(=O)NC(=S)Nc2ccc3[nH]c(=O)[nH]c3c2)c1` to `O=C1CN(C(=O)COC(=O)c2cnc(Cl)c(Cl)c2)c2ccccc2N1`, the inhibition falls from 20.7% to 1.7%.

First: Cc1ccc(S(=O)(=O)Cc2cc(-c3ccc(Cl)cc3)no2)cc1
Second: Cc1ccc(-c2nnc(SCC(=O)N/N=C/c3cccs3)n2-c2ccc(C)cc2)cc1
The inhibition of the first is higher: -1.03% for the first, -3.67% for the second.

Going from `CCOc1ccc(-n2c(SCC(=O)NC3CCS(=O)(=O)C3)nnc2-c2cccnc2)cc1` (stereo not given) to `COc1ccc(-c2ccc(CCC(=O)O)n2-c2ccc(O)cc2)cc1`, the inhibition falls from 0.66% to -3.57%.

Going from `CN(Cc1ccc2nsnc2c1)Cc1nc(Cc2cccc(F)c2)no1` to `Oc1ccc2ccc3cccc[n+]3c2c1`, the inhibition falls from 5.24% to -0.84%.

Compared with `Cc1nnsc1C(=O)Nc1cccc(Cl)c1C`, `C/C(=N\OCC(=O)Nc1ccc(Br)cc1)c1cccs1` is lower in inhibition: -5.78% for the first, -6.23% for the second.

`COc1ccc(Nc2cc(C)nc(-n3nc(C)cc3C)n2)cc1` was tested, and the inhibition was 56.8% (active).
